How the values were obtained:
Test in all cases: DAPPL (digital affinity profiling via proximity ligation, sequencing); 10 mM Tris-HCl pH 7.5, 50 mM NaCl, 1 mM DTT, 4% glycerol, room temperature, 30 min; GST-TFs on glutathione beads, 16-mer random dsDNA library, 0.1% formaldehyde crosslink after washing; high values mean tight binding
Conditions in all cases: protein: recombinant; tags: N-terminal GST; dsDNA, one strand shown
[1] = target: T1, FLI1 (Homo sapiens, UniProt Q01543 1-452)
T1 sequence: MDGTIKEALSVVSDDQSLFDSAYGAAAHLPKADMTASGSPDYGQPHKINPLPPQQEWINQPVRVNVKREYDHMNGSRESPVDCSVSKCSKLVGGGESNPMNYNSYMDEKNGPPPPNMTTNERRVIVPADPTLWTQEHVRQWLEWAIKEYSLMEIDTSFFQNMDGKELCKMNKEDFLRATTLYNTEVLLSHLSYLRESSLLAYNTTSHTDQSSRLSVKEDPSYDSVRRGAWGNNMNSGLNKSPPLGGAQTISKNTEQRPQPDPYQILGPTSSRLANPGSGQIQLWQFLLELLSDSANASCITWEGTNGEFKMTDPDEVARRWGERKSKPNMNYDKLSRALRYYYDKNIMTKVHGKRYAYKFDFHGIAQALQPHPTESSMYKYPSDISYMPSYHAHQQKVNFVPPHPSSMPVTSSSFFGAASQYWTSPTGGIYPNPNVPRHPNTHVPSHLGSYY
How it was run: (§1)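 Pools were built from human transcription factors expressed in yeast as GST fusions, captured on glutathione beads and DNA-barcoded, along with a tag-only sample. Incubation with 200 nmole of a 16-mer random double-stranded DNA library lasted 30 min at room temperature in Tris/NaCl/DTT/glycerol buffer, and was followed by washing, 0.1% formaldehyde crosslinking, proximity ligation, PCR amplification and Illumina NextSeq500 sequencing. Binding signal is the quotient of each hexamer's read frequency for a factor and its frequency for the tag-only sample.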

[2] = target: T2, ELK1 (Homo sapiens, UniProt P19419 1-428)
T2 sequence: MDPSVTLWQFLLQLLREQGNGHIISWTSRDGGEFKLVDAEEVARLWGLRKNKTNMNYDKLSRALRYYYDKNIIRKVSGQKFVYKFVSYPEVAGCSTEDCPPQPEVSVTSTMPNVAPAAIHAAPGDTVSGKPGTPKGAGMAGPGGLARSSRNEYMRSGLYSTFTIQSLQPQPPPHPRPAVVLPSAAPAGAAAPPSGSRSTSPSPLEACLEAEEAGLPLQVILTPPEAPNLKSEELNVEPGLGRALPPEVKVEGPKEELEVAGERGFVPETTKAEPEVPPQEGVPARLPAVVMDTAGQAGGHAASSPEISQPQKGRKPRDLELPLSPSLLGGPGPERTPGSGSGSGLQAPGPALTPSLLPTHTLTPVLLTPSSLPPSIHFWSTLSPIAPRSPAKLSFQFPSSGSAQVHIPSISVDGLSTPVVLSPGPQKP
How it was run: as §1

[3] = target: T3, GABPA (Homo sapiens, UniProt Q06546 1-454)
T3 sequence: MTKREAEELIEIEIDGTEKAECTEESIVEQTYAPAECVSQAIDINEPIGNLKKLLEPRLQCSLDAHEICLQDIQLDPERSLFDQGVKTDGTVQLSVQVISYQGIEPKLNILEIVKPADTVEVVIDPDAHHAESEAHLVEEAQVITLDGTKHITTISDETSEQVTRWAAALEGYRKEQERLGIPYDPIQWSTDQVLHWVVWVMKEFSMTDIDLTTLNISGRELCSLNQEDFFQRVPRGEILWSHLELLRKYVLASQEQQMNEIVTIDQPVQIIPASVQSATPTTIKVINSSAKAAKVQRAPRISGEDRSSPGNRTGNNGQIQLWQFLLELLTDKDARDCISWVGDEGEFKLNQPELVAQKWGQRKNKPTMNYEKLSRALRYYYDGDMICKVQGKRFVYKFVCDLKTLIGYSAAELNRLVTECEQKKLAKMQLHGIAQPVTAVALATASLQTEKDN
How it was run: as §1

[4] = target: T4, ERG (Homo sapiens, UniProt P11308 1-479)
T4 sequence: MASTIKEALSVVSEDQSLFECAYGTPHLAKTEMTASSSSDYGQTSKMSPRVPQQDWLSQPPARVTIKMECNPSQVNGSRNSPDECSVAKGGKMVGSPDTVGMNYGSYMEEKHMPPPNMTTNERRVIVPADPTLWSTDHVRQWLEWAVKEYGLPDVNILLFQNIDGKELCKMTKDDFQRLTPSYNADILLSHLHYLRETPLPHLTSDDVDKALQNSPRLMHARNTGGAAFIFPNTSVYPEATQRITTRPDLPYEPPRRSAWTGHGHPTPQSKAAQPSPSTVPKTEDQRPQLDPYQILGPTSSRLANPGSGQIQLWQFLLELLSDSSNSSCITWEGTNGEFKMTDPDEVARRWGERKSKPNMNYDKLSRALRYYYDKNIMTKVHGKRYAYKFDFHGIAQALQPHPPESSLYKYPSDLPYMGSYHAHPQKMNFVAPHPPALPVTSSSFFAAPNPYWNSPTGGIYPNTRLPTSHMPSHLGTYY
How it was run: as §1

[5] = target: ELF1 (Homo sapiens, UniProt P32519 1-619)
How it was run: as §1

[6] = target: T5, EHF (Homo sapiens, UniProt Q9NZC4 1-300)
T5 sequence: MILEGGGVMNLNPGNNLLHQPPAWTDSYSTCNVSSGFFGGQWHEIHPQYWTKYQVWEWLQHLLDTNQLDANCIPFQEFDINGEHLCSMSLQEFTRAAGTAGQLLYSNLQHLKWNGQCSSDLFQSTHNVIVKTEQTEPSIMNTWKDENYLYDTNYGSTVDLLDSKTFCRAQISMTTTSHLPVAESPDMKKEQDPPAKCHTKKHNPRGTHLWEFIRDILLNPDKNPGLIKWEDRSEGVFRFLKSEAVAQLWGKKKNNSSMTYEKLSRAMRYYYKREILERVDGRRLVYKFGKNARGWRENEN
How it was run: as §1

[7] = target: SPI1 (Homo sapiens, UniProt P17947 1-270)
How it was run: as §1

[8] = target: SPIB (Homo sapiens, UniProt Q01892 1-262)
How it was run: as §1

[9] = target: T6, ELK3 (Homo sapiens, UniProt P41970 1-407)
T6 sequence: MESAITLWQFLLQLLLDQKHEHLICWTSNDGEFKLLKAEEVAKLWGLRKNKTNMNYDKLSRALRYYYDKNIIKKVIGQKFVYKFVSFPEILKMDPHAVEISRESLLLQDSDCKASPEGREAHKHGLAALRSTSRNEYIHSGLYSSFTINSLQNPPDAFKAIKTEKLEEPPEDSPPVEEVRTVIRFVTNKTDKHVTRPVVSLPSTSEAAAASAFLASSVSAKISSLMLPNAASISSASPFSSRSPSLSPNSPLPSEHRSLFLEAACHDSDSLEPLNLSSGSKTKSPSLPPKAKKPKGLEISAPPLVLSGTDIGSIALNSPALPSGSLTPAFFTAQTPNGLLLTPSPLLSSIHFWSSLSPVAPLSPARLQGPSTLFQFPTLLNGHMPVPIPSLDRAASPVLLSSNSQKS
How it was run: as §1

[10] = target: T7, FEV (Homo sapiens, UniProt Q99581 1-238)
T7 sequence: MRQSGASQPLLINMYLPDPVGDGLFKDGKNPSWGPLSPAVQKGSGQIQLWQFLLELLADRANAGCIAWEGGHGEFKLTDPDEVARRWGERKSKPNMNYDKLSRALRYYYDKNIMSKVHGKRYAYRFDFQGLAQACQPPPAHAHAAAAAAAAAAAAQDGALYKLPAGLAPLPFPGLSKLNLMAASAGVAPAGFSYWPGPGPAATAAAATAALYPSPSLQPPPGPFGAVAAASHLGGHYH
How it was run: as §1

[11] = target: ETV5 (Homo sapiens, UniProt P41161 1-510)
How it was run: as §1

[12] = target: T8, SPIC (Homo sapiens, UniProt Q8N5J4 1-248)
T8 sequence: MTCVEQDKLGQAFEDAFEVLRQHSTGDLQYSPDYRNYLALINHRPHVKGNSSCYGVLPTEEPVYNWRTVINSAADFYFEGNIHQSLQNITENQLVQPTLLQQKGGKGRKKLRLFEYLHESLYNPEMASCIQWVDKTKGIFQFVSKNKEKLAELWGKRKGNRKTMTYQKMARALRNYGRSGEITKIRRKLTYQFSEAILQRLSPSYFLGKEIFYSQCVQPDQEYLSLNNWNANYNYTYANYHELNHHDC
How it was run: as §1

[13] = target: ELF4 (Homo sapiens, UniProt Q99607 1-663)
How it was run: as §1

[14] = target: T9, ELK4 (Homo sapiens, UniProt P28324-2 1-405)
T9 sequence: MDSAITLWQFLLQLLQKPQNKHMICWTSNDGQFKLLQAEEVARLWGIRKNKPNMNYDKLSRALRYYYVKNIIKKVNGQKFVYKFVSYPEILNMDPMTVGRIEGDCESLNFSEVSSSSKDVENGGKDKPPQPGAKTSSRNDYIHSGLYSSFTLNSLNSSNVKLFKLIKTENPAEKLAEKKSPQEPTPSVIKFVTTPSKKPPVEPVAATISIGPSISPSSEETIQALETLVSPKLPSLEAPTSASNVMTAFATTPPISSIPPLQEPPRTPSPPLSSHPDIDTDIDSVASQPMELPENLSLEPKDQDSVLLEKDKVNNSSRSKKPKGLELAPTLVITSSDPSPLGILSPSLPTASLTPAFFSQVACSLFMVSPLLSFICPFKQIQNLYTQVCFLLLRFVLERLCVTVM
How it was run: as §1

[15] = target: T10, ETV2 (Homo sapiens, UniProt O00321 1-342)
T10 sequence: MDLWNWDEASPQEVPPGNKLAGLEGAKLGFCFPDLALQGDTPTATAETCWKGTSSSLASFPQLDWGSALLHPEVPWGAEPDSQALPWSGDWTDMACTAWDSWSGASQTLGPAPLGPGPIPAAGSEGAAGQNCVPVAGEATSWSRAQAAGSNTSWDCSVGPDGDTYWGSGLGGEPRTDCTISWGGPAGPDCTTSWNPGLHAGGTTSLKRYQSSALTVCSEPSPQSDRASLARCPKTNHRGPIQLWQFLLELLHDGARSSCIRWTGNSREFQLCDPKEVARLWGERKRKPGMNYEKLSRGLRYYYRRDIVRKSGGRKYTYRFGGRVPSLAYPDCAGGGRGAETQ
How it was run: as §1

[16] = target: T11, ELF3 (Homo sapiens, UniProt P78545 1-371)
T11 sequence: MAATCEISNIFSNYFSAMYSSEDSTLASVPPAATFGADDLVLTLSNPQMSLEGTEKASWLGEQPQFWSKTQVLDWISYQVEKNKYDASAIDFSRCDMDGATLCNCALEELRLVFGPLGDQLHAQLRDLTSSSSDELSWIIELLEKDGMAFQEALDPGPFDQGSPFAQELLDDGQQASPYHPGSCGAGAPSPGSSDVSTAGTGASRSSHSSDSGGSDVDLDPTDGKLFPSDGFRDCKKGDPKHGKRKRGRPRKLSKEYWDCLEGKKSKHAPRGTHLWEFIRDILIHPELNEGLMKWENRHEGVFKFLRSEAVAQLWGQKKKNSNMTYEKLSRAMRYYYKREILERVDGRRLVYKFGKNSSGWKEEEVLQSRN
How it was run: as §1

[17] = target: ETV1 (Homo sapiens, UniProt P50549 1-477)
How it was run: as §1

Sequence of ELF1 (P32519 whole entry): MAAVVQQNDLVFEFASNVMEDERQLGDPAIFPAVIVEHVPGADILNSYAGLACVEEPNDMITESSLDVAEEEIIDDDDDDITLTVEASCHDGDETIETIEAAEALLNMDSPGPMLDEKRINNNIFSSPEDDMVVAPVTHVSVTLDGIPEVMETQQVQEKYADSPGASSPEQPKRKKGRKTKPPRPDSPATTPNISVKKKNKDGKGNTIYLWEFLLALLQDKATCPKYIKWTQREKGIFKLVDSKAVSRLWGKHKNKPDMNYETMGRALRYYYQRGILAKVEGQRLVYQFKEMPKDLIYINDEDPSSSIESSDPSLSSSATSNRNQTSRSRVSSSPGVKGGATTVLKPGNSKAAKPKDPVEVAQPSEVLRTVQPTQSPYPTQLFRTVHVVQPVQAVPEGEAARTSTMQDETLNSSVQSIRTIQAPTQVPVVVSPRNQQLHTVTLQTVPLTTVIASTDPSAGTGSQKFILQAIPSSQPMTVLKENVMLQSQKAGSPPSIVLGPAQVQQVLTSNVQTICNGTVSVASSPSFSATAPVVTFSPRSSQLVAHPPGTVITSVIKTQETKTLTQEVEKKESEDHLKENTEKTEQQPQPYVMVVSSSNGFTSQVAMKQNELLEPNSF
Sequence of ETV1 (P50549 whole entry): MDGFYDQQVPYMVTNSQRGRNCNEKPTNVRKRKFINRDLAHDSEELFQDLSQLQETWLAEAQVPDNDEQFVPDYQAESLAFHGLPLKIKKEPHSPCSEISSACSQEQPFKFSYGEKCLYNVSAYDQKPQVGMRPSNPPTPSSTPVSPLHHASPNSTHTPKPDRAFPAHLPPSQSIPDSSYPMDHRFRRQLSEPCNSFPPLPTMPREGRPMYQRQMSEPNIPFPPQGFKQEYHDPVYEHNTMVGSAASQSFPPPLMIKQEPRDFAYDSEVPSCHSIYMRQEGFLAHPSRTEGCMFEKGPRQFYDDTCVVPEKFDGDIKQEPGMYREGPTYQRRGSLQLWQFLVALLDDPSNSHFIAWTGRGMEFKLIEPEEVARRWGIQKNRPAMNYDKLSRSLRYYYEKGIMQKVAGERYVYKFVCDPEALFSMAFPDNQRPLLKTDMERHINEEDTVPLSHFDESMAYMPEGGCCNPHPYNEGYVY
Sequence of ELF4 (Q99607 whole entry): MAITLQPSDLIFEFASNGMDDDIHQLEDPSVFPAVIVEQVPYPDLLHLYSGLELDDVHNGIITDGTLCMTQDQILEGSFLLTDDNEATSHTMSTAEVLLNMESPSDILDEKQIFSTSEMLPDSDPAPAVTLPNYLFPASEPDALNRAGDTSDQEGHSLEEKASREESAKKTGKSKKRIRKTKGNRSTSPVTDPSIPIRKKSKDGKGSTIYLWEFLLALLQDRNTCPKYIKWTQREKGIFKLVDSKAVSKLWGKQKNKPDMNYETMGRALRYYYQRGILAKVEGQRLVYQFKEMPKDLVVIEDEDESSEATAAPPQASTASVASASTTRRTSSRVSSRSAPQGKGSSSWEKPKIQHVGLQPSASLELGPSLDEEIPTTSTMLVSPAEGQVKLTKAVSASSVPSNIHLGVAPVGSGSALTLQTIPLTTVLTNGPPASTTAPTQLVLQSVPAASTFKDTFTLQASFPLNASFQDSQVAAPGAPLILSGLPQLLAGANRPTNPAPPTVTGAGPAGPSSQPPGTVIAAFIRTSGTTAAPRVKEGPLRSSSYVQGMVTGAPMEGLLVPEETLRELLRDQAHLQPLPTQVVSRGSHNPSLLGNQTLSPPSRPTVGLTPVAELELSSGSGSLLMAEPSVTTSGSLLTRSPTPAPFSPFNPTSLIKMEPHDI
Sequence of ETV5 (P41161 whole entry): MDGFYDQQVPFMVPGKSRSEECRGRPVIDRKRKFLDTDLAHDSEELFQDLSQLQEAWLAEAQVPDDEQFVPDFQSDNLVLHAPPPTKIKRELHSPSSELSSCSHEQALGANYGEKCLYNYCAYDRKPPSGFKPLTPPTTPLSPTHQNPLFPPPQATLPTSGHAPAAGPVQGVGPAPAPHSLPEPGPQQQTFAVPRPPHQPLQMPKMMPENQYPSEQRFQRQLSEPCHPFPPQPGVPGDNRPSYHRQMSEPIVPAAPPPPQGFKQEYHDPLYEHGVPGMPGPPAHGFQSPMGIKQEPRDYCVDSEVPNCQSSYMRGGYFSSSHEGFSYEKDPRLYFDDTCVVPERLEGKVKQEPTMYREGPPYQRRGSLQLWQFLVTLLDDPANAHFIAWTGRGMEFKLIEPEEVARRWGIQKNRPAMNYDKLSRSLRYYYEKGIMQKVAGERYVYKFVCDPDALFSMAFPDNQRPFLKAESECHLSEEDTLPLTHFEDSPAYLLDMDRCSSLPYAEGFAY
Sequence of SPIB (Q01892 whole entry): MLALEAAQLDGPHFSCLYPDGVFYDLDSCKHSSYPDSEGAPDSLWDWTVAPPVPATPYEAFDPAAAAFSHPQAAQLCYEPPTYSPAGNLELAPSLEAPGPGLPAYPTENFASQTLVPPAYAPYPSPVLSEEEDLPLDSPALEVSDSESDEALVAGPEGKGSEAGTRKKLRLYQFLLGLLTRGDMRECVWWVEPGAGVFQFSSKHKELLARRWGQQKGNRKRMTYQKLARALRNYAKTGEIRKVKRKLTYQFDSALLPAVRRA

Sequence | binding signal [1] | binding signal [2] | binding signal [3] | binding signal [4] | binding signal [5] | binding signal [6] | binding signal [7] | binding signal [8] | binding signal [9] | binding signal [10] | binding signal [11] | binding signal [12] | binding signal [13] | binding signal [14] | binding signal [15] | binding signal [16] | binding signal [17]
CTCACC | 1.26 fold enrichment (6-mer frequency, TF over GST control) | 1.32 fold enrichment (6-mer frequency, TF over GST control) | 1.32 fold enrichment (6-mer frequency, TF over GST control) | 1.13 fold enrichment (6-mer frequency, TF over GST control) | 1.2 fold enrichment (6-mer frequency, TF over GST control) | 1.24 fold enrichment (6-mer frequency, TF over GST control) | 1.24 fold enrichment (6-mer frequency, TF over GST control) | 1.34 fold enrichment (6-mer frequency, TF over GST control) | 1.3 fold enrichment (6-mer frequency, TF over GST control) | 1.2 fold enrichment (6-mer frequency, TF over GST control) | 1.16 fold enrichment (6-mer frequency, TF over GST control) | 1.25 fold enrichment (6-mer frequency, TF over GST control) | 1.28 fold enrichment (6-mer frequency, TF over GST control) | 1.2 fold enrichment (6-mer frequency, TF over GST control) | 1.17 fold enrichment (6-mer frequency, TF over GST control) | 1.33 fold enrichment (6-mer frequency, TF over GST control) | 1.25 fold enrichment (6-mer frequency, TF over GST control)
GGACAT | 1.19 fold enrichment (6-mer frequency, TF over GST control) | 1.19 fold enrichment (6-mer frequency, TF over GST control) | 1.24 fold enrichment (6-mer frequency, TF over GST control) | 1.24 fold enrichment (6-mer frequency, TF over GST control) | 1.19 fold enrichment (6-mer frequency, TF over GST control) | 1.19 fold enrichment (6-mer frequency, TF over GST control) | 1.13 fold enrichment (6-mer frequency, TF over GST control) | 1.14 fold enrichment (6-mer frequency, TF over GST control) | 1.19 fold enrichment (6-mer frequency, TF over GST control) | 1.56 fold enrichment (6-mer frequency, TF over GST control) | 1.18 fold enrichment (6-mer frequency, TF over GST control) | 1.28 fold enrichment (6-mer frequency, TF over GST control) | 1.11 fold enrichment (6-mer frequency, TF over GST control) | 1.07 fold enrichment (6-mer frequency, TF over GST control) | 1.16 fold enrichment (6-mer frequency, TF over GST control) | 1.24 fold enrichment (6-mer frequency, TF over GST control) | 1.23 fold enrichment (6-mer frequency, TF over GST control)
